This is an account of results in PubChem BioAssay (EPA / NIEHS).

The structures appear in SMILES notation. The source made the active and inactive calls. Rule for the calls: active = hit-call score of the fitted dose curve at least 0.9, where 1 is the maximum; inactive = score below 0.9.

The nature of test [1]: ATG_E_Box_CIS: Attagene CIS-FACTORIAL HepG2 Assay for human Enhancer Box (E-box) (AID 2282936). The note with it: HepG2 E-box cis-reporter transcription, actives raise or lower the signal. The gist of the method:
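Fluorescent reporter fragments separated by capillary electrophoresis gave the signal; mRNA came from HepG2 cells transfected with cis-element reporters and treated 24 h. Curves fitted bidirectionally relative to DMSO controls.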

Test [2] can be described thus: ATG_M_61_CIS: Attagene CIS-FACTORIAL HepG2 Assay for M61 Transcription Factor (Internal Marker) (AID 2282937). The note with it: HepG2 Attagene CIS-FACTORIAL M61 internal marker reporter; actives raise or lower the signal. The essentials:
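Readout is reporter mRNA by RT-PCR, fluorescent primer extension and capillary electrophoresis, with gain or loss fitted relative to DMSO. Transfected HepG2 cells carrying endogenous-TF-driven cis reporters were exposed to chemicals for 24 hours.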

Test [3] is described as follows: ATG_EGR_CIS: Attagene CIS-FACTORIAL HepG2 Assay for human Early Growth Response 1 (EGR1) (AID 2282938). To be noted: HepG2 Attagene CIS-FACTORIAL EGR reporter mRNA; actives raise or lower the signal. The essentials: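 After 24 h compound exposure, RNA from reporter-transfected HepG2 cells was reverse-transcribed, PCR-amplified, fluorescently labelled and resolved by capillary electrophoresis. EGR1 reporter transcript changes, up or down, were fitted against DMSO, reflecting endogenous transcription-factor activity.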

The nature of test [4]: ATG_M_19_CIS: Attagene CIS-FACTORIAL HepG2 Assay for M19 Transcription Factor (Internal Marker) (AID 2282939). To be noted: HepG2 Attagene CIS-FACTORIAL M19 internal marker reporter; actives raise or lower the signal. The essentials: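 HepG2, MRTU transient transfection, 24 h dosing. Total RNA → RT-PCR → 6-FAM primer extension → HpaI digest → CE fluorescence. Bidirectional curve fit, DMSO negative control.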

Test [5] can be described thus: ATG_ERE_CIS: Attagene CIS-FACTORIAL HepG2 Assay for Estrogen Response Element (ERE) (AID 2282940). The note with it: HepG2 ERE cis-reporter, Attagene RNA transcript; actives raise or lower the signal. The gist of the method: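 After a 24 h chemical treatment, RNA from reporter-transfected HepG2 cells is reverse-transcribed, PCR-amplified and fluorescently labelled. Fragments separated by capillary electrophoresis give reporter signal; DMSO serves as negative control.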

The nature of test [6]: ATG_Ets_CIS: Attagene CIS-FACTORIAL HepG2 Assay for human Erythroblast Transformation Specific (ETS) (AID 2282941). The note with it: HepG2 ETS cis-reporter transcription, actives raise or lower the signal. The essentials: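 Bidirectional fit versus DMSO of reporter mRNA signal, detected by RT-PCR and capillary electrophoresis in HepG2 cells transiently transfected with cis-element reporters and dosed 24 h.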

Test [7] has as its target Hepatocyte nuclear factor 3-beta (Homo sapiens) (UniProt Q9Y261). Put plainly: ATG_FoxA2_CIS: Attagene CIS-FACTORIAL HepG2 Assay for human Forkhead box A2 (FOXA2) (AID 2282942). To be noted: HepG2 cis-reporter transcription factor activity, 24 h; actives raise or lower the signal. The gist of the method: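 Endogenous transcription factor activity is captured via cis-element-driven reporter transcripts in transfected HepG2. Total RNA taken at 24 h post-dosing; labelled RT-PCR products resolved by capillary electrophoresis. Gain or loss fitted versus DMSO.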

Test [8] in a line: ATG_FoxO_CIS: Attagene CIS-FACTORIAL HepG2 Assay for human Forkhead box O (FoxO) (AID 2282943). To be noted: HepG2 Attagene cis-reporter, FoxO element, mRNA; actives raise or lower the signal. The gist of the method: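 HepG2, transient MRTU transfection (cis element, endogenous TFs). Dose 24 h. TriZol RNA → oligo(dT) RT → PCR → 6-FAM primer extension → HpaI cut → CE. Gain/loss vs DMSO.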

Test [9] is described as follows: ATG_GATA_CIS: Attagene CIS-FACTORIAL HepG2 Assay for human GATA Binding Protein (AID 2282944). To be noted: HepG2 GATA cis-element reporter, Attagene multiplex mRNA; actives raise or lower the signal. The gist of the method:
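Cells: HepG2, transiently transfected with cis-regulated reporter transcription units. Exposure: 24 h. Detection: RT-PCR plus capillary electrophoresis of FAM-labeled fragments. Analysis: bidirectional, DMSO as baseline.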

The nature of test [10]: ATG_GLI_CIS: Attagene CIS-FACTORIAL HepG2 Assay for human Zinc Finger Protein GLI1 (AID 2282945). The note with it: HepG2, Attagene cis-factorial reporter mRNA, GLI element; actives raise or lower the signal. The essentials:
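Bidirectional curve fits relative to DMSO, using reporter mRNA levels from RT-PCR plus capillary electrophoresis. Cells were HepG2 transiently carrying cis-regulated reporter constructs, harvested 24 h after dosing.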

Test [11] can be described thus: ATG_GRE_CIS: Attagene CIS-FACTORIAL HepG2 Assay for human Glucocorticoid Response Elements (GRE) (AID 2282947). To be noted: HepG2 GRE cis-reporter, Attagene multiplex mRNA; actives raise or lower the signal. The gist of the method:
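Multiplexed cis-reporter mRNA induction, HepG2, 24 h post-dose. RT-PCR, FAM-labelled, HpaI-digested amplicons by CE. Bidirectional fit vs DMSO.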

Test [12] is described as follows: ATG_M_32_CIS: Attagene CIS-FACTORIAL HepG2 Assay for M32 Transcription Factor (Internal Marker) (AID 2282949).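 Note: background control marker of the multiplexed CIS panel rather than a real target.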 The note with it: HepG2 Attagene cis-factorial M32 reporter, mRNA; actives raise or lower the signal. The essentials: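 Using DMSO as baseline, bidirectional curve fits were applied to reporter mRNA signals. These came from transiently transfected HepG2 cells exposed for 24 h, with RNA analysed by RT-PCR, FAM primer extension, HpaI digestion and CE.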

In test [13] the target is Hypoxia-inducible factor 1-alpha (Homo sapiens) (UniProt Q16665). Put plainly: ATG_HIF1a_CIS: Attagene CIS-FACTORIAL HepG2 Assay for human Hypoxia Inducible Factor 1 (HIF1A) (AID 2282951). To be noted: HepG2 Attagene cis-factorial HIF1a reporter transcription; actives raise or lower the signal. The gist of the method:
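Activity is fitted in both directions relative to DMSO. Reporter transcripts are read by RT-PCR, fluorescent primer extension and capillary electrophoresis after 24 h chemical treatment. The cells are HepG2 carrying transiently transfected cis-element-driven reporter units responding to endogenous factors.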

Test [14] concerns the target Hepatocyte nuclear factor 6 (Homo sapiens) (UniProt Q9UBC0). Put plainly: ATG_HNF6_CIS: Attagene CIS-FACTORIAL HepG2 Assay for human Hepatocyte Nuclear Factor 6 (HNF6) (AID 2282952). To be noted: HepG2 Attagene cis-factorial HNF6 reporter transcription; actives raise or lower the signal. The essentials: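 Twenty-four-hour chemical treatment of reporter-transfected HepG2 cells precedes RNA isolation, DNase-treated reverse transcription and PCR of reporter sequences. Labelled fragments are sized by capillary electrophoresis and fitted bidirectionally versus DMSO.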

Test [15] concerns the target Heat shock factor protein 1 (Homo sapiens) (UniProt Q00613). Put plainly: ATG_HSE_CIS: Attagene CIS-FACTORIAL HepG2 Assay for human Heat Shock Transcription Factor 1 (HSE) (AID 2282953). To be noted: HepG2 HSE cis-reporter, Attagene RNA transcription; actives raise or lower the signal. The essentials: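 Reporter mRNA induction in HepG2 is measured 24 h after dosing, using transiently transfected multiplexed cis-regulated reporter units. Signal comes from capillary electrophoresis of labelled RT-PCR products, with DMSO as negative control.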

Test [16] can be described thus: ATG_MRE_CIS: Attagene CIS-FACTORIAL HepG2 Assay for human Metal Responsive Element (MRE) (AID 2282954). To be noted: HepG2 MRE cis-reporter transcription, Attagene multiplex; actives raise or lower the signal. The gist of the method:
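Multiplexed cis-reporter assay in human HepG2 liver cells, 24 h incubation with test chemical. Reporter transcripts measured by RT-PCR and capillary electrophoresis; values from bidirectional curve fitting versus DMSO.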

A short description of test [17]: ATG_PBREM_CIS: Attagene CIS-FACTORIAL HepG2 Assay for human Phenobarbital-responsive Enhancer Module (PBREM) (AID 2282955). The note with it: HepG2 PBREM cis-reporter, Attagene multiplexed transcription; actives raise or lower the signal. The essentials: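 Endogenous transcription factor activity was read from reporter transcripts in transiently transfected human HepG2 liver cells after 24 h dosing. RT-PCR products were fluorescently labelled, HpaI-cut and sized by capillary electrophoresis; activity fitted bidirectionally against DMSO baseline.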

The target of test [18] is Bile acid receptor (Homo sapiens) (UniProt Q96RI1). Put plainly: ATG_IR1_CIS: Attagene CIS-FACTORIAL HepG2 Assay for human Nuclear Receptor Subfamily 1 Group H Member 4 (NR1H4), IR1 submotif (AID 2282946). The note with it: IR1 reporter transcription, actives raise or lower the signal. The essentials: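 HepG2 cells transiently transfected with multiplexed cis-element reporter units read endogenous transcription factor activity. After 24 h compound exposure, reporter mRNA was quantified by RT-PCR, fluorescent labelling, HpaI digestion and capillary electrophoresis; bidirectional fitting versus DMSO baseline.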
Chain of Bile acid receptor (Homo sapiens) (Q96RI1 whole entry, looked up): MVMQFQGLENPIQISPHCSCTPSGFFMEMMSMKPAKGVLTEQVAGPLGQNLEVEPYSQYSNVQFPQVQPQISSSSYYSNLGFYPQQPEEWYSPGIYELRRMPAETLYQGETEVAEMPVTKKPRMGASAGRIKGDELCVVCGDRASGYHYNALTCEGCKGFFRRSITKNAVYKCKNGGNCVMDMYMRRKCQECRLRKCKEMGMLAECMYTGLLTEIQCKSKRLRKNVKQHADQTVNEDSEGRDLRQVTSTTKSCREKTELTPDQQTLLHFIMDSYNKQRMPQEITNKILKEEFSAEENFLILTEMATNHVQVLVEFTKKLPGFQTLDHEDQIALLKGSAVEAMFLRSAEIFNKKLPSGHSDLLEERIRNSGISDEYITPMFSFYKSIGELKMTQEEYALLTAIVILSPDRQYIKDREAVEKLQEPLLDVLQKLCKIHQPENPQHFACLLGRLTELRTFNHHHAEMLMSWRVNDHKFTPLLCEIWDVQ

A short description of test [19]: ATG_M_06_CIS: Attagene CIS-FACTORIAL HepG2 Assay for M06 Transcription Factor (Internal Marker) (AID 2282950). To be noted: HepG2 Attagene CIS-FACTORIAL M06 internal marker reporter; actives raise or lower the signal. The essentials:
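Measured 24 h post-dosing in transiently transfected HepG2 cells, this internal-marker endpoint reports reporter mRNA via RT-PCR with fluorescent primer extension and capillary electrophoresis. DMSO served as negative control and baseline for bidirectional fitting.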

Test [20] is described as follows: ATG_ISRE_CIS: Attagene CIS-FACTORIAL HepG2 Assay for human Interferon Regulatory Factor 1 (IRF1) binding to an Interferon-Stimulated Response Element (ISRE) (AID 2282948). The note with it: HepG2 ISRE cis-reporter (Attagene), mRNA transcription readout; actives raise or lower the signal. The essentials: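 Uses HepG2 liver cells transfected with cis-regulated reporters and measures mRNA 24 h post-dosing through RT-PCR, primer-extension labelling and capillary electrophoresis, with DMSO as negative control.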

Chain of Hepatocyte nuclear factor 6 (Homo sapiens) (Q9UBC0 whole entry, looked up, the tested form may be a part): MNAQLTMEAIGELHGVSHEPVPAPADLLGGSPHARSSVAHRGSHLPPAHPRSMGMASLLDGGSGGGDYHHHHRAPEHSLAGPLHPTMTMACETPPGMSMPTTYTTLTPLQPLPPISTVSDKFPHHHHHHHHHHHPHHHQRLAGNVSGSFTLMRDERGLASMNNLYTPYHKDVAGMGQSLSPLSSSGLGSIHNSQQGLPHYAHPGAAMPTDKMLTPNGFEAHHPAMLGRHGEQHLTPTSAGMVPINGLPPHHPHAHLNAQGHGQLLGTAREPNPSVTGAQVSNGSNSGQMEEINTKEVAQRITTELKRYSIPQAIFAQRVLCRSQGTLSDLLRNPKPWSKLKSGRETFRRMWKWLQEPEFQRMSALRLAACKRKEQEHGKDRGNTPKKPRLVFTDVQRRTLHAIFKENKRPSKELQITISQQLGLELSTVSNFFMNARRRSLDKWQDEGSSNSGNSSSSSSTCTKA
Chain of Heat shock factor protein 1 (Homo sapiens) (Q00613 whole entry, looked up): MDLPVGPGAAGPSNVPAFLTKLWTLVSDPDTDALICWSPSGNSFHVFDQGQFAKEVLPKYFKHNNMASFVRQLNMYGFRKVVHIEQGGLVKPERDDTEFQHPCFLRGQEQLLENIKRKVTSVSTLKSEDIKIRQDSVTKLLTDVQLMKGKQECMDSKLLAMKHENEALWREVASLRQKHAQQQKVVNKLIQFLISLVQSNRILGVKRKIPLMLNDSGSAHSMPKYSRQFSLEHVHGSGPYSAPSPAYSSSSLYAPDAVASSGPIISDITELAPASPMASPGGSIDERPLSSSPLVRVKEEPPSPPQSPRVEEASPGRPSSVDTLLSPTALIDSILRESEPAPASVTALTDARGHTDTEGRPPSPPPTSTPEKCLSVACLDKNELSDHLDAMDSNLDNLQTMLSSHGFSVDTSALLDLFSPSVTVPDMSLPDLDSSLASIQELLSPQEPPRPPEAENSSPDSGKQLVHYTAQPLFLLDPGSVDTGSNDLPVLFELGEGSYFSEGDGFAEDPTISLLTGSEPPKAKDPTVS
Chain of Hypoxia-inducible factor 1-alpha (Homo sapiens) (Q16665 whole entry, looked up): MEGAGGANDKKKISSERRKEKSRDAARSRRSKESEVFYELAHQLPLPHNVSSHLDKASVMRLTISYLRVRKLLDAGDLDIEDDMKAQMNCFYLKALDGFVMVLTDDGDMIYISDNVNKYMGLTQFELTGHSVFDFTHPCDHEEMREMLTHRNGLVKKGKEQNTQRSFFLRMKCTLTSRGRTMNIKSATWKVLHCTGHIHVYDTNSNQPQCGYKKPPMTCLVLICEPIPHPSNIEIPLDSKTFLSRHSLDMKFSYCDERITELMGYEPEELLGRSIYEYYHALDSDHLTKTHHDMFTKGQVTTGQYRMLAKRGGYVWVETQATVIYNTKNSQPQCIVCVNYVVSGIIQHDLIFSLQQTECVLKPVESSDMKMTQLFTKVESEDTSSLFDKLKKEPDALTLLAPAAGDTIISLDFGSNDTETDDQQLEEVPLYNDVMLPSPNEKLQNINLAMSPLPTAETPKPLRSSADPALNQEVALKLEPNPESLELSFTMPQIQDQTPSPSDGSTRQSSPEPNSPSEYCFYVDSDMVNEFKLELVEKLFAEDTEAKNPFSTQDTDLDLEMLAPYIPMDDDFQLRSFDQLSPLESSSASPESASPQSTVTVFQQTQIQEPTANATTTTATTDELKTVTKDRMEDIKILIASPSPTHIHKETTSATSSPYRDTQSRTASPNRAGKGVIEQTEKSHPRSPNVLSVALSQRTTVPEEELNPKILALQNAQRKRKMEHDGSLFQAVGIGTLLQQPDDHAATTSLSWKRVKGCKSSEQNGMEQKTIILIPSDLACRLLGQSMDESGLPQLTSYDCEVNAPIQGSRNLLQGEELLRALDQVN
Chain of Hepatocyte nuclear factor 3-beta (Homo sapiens) (Q9Y261 whole entry, looked up): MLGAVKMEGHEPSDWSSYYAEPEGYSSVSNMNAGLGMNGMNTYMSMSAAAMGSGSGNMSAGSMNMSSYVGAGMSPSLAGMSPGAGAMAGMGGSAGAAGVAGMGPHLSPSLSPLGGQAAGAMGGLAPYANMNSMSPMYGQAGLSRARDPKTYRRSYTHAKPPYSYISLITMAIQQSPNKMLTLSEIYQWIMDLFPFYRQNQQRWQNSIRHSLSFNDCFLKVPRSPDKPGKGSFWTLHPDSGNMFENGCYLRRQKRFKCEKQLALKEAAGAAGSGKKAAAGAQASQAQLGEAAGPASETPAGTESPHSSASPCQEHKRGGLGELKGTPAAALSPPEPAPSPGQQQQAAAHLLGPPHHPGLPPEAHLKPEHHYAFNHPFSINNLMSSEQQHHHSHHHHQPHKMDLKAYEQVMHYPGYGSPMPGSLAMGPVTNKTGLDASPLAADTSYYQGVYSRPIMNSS

On to `O=C(O)c1cccc(Oc2ccccc2)c1`, for which the outcome in test [1], in [2], in [3], in test [4], in test [5] and in [6] was inactive. The result in [7], in [8], in test [9], in test [10], in test [11] and in test [12] was inactive. Also, the outcome in test [13], in test [14], in test [15], in test [16] and in [17] was inactive.

As a reminder, the AC50 is the concentration giving half of the maximal activity seen. In the case of `CN(C)c1ccc(Cc2ccc(N(C)C)cc2)cc1`, the AC50 is 31.1 µM (active) in [1], 25.6 µM (active) in test [3] and 50.3 µM (active) in test [16]. Moreover, the result in test [2], in test [4], in test [6], in test [7], in test [8] and in [9] was inactive. The compound was called inactive in test [10], in [18], in test [11], in [12], in [19] and in test [13]. Moreover, the call in test [14] and in test [15] was inactive.

`CCC(C)(C)C(=O)O[C@H]1C[C@@H](C)C=C2C=C[C@H](C)[C@H](CC[C@@H]3C[C@@H](O)CC(=O)O3)[C@H]21`: the outcome in [1], in test [2], in test [3], in test [4], in test [6] and in test [7] was inactive. Besides, the result in test [8], in test [9], in [10], in [11], in test [20] and in [12] was inactive. Besides, the call in [19], in test [13], in [14], in test [15], in test [16] and in test [17] was inactive. In addition, the AC50 in [5] was 6.94 µM (active).

For the compound `Oc1ccc2c(c1)-c1ccccc1C2`, the AC50 in [1] is 157 µM (active); in test [3], 38.6 µM (active); in test [18], 1.3 µM (active); in test [20], 100 µM (active); in test [15], 26.5 µM (active); in test [16], 40.8 µM (active). For the same compound, in [17], the AC50 is 59.6 µM (active). Further, the call in [2], in [4], in test [6], in test [7], in test [8] and in test [9] was inactive. Also, the call in test [10], in test [11], in test [12], in test [19], in test [13] and in test [14] was inactive.
